PubChem BioAssay AID1159580 (chemical genetic matrix, 2015)
“And” between values parts separate entries of the source, which are not always exact repeats. Equal entries are not always repeated. Hit rate of the full screen: of about 5,500 compounds, about 2,000 (36%) were called active. Roughly 18% stayed inconclusive and do not appear here. No stated cut-off is given here; in the data, active means normalized growth mostly below about 0.91 (no sharp cut-off); inconclusive means no clear call, values can overlap the other calls; inactive means mostly above about 0.92. The list shows a part of the results.

Experiment: chemical genetic growth profiling, strain panel (AID 1159580);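 further: tested at 20 µM; growth read once vehicle control cultures reached saturation at 30 °C; 1 = growth at the plate median or of vehicle wells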
Details: S. cerevisiae deletion strains, growth OD

Measured: normalized growth

O=C1OCCN1/N=C\c1ccc([N+](=O)[O-])o1
0.883 (inactive) and 0.85 (active): locus YJL095W, strain BCK1, stronger effect = lower value
active: locus YAL026C, strain drs2, stronger effect = lower value 0.889 | locus YDR162C, strain NBP2, stronger effect = lower value 0.771 | locus YDR392W, strain spt3, stronger effect = lower value 0.72 | locus YDR502C, strain sam2, stronger effect = lower value 0.92 | locus YER155C, strain BEM2 (second series), stronger effect = lower value 0.788 | locus YGL086W, strain mad1, stronger effect = lower value 0.923 | locus YJR043C, strain POL32, stronger effect = lower value 0.762
inactive: locus YAL013W, strain DEP1, stronger effect = lower value 0.986 | locus YAL021C, strain ccr4, stronger effect = lower value 0.961 | locus YAL030W, strain snc1, stronger effect = lower value 0.999 | locus YBL061C, strain skt5, stronger effect = lower value 1 | locus YBR009C, strain hhf1, stronger effect = lower value 0.97 | locus YBR021W, strain FUR4, stronger effect = lower value 1.03 | locus YBR023C, strain chs3, stronger effect = lower value 1 | locus YBR171W, strain sec66, stronger effect = lower value 0.987 | locus YBR229C, strain ROT2, stronger effect = lower value 0.999 | locus YBR231C, strain swc5, stronger effect = lower value 0.929 | locus YBR279W, strain paf1, stronger effect = lower value 0.986 | locus YCL011C, strain gbp2, stronger effect = lower value 0.991 | locus YCL016C, strain dcc1, stronger effect = lower value 0.935 | locus YCL029C, strain bik1, stronger effect = lower value 0.97 | locus YCL061C, strain MRC1, stronger effect = lower value 0.987 | locus YCL069W, strain vba3, stronger effect = lower value 0.993 | locus YCR088W, strain abp1, stronger effect = lower value 0.976 | locus YDL005C, strain med2, stronger effect = lower value 0.998 | locus YDL035C, strain GPR1, stronger effect = lower value 0.913 | locus YDL040C, strain nat1, stronger effect = lower value 1 | locus YDL074C, strain BRE1, stronger effect = lower value 0.885 | locus YDL101C, strain DUN1, stronger effect = lower value 0.95 | locus YDL185W, strain tfp1, stronger effect = lower value 0.993 | locus YDL192W, strain arf1, stronger effect = lower value 0.99 | locus YDR001C, strain nth1, stronger effect = lower value 1 | locus YDR069C, strain doa4, stronger effect = lower value 0.928 | locus YDR101C, strain arx1, stronger effect = lower value 0.92 | locus YDR137W, strain rgp1, stronger effect = lower value 0.901 | locus YDR150W, strain NUM1, stronger effect = lower value 1.01 | locus YDR159W, strain sac3, stronger effect = lower value 1.01 | locus YDR195W, strain ref2 1.14 | locus YDR297W, strain sur2, stronger effect = lower value 0.992 | locus YDR318W, strain mcm21, stronger effect = lower value 0.919 | locus YDR334W, strain swr1, stronger effect = lower value 1.01 | locus YDR335W, strain msn5, stronger effect = lower value 0.975 | locus YDR388W, stronger effect = lower value 0.982 | locus YEL003W, strain gim4, stronger effect = lower value 0.916 | locus YEL037C, strain rad23, stronger effect = lower value 0.986 | locus YEL061C, strain CIN8 (second series), stronger effect = lower value 1 | locus YEL061C, strain CIN8, stronger effect = lower value 0.999 | locus YER015W, strain faa2, stronger effect = lower value 0.986 | locus YER016W, strain bim1, stronger effect = lower value 0.932 | locus YER110C, stronger effect = lower value 0.979 | locus YER111C, strain swi4, stronger effect = lower value 1.01 | locus YER155C, strain BEM2, stronger effect = lower value 0.996 | locus YER167W, strain BCK2, stronger effect = lower value 0.978 | locus YFR010W, strain ubp6, stronger effect = lower value 0.919 | locus YGL078C, strain dbp3, stronger effect = lower value 0.955 | locus YGL167C, strain pmr1, stronger effect = lower value 1 | locus YGL173C, strain kem1, stronger effect = lower value 0.982 | locus YGL227W, strain vid30, stronger effect = lower value 1 | locus YGL240W, strain doc1, stronger effect = lower value 0.935 | locus YGL248W, strain PDE1, stronger effect = lower value 0.944 | locus YGL253W, strain hxk2, stronger effect = lower value 0.934 | locus YGR135W, strain pre9, stronger effect = lower value 0.936 | locus YGR252W, strain gcn5, stronger effect = lower value 0.808 | locus YHR013C, strain ard1, stronger effect = lower value 1.01 | locus YHR027C, strain rpn1, stronger effect = lower value 0.967 | locus YHR030C, strain SLT2, stronger effect = lower value 1 and 0.876 | locus YHR079C, strain IRE1 (second series), stronger effect = lower value 0.937 | locus YHR079C, strain IRE1, stronger effect = lower value 0.88 | locus YHR094C, strain hxt1, stronger effect = lower value 0.999 | locus YHR129C, strain ARP1, stronger effect = lower value 0.992 | locus YHR142W, strain chs7, stronger effect = lower value 0.967 | locus YHR200W, strain rpn10, stronger effect = lower value 0.995 | locus YIL066C, strain RNR3, stronger effect = lower value 0.997 | locus YIL073C, strain SPO22, stronger effect = lower value 0.761 | locus YIL125W, strain kgd1, stronger effect = lower value 0.974 | locus YIR030C, strain dcg1, stronger effect = lower value 0.967 | locus YJL092W, strain hpr5, stronger effect = lower value 0.937 | locus YJL095W, strain BCK1 (second series), stronger effect = lower value 1.02 | locus YJL115W, strain asf1, stronger effect = lower value 0.982 | locus YJL129C, strain trk1, stronger effect = lower value 1.09 | locus YJL134W, strain LCB3, stronger effect = lower value 0.998 | locus YJL154C, strain vps35, stronger effect = lower value 0.993 | locus YJL164C, strain tpk1, stronger effect = lower value 0.962 | locus YJL166W, strain qcr8, stronger effect = lower value 0.985 | locus YJL168C, strain set2, stronger effect = lower value 0.999 | locus YJL187C, strain SWE1 (second series), stronger effect = lower value 0.971 | locus YJL187C, strain SWE1, stronger effect = lower value 1 | locus YJR066W, strain TOR1, stronger effect = lower value 0.826
